Data as given in PubChem BioAssay AID1210 (NMMLSC, 2008).
Calls of active or inactive are those of the source.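 The calls were made as follows: active = blocks over 70% of labeled estradiol binding at 10 µM, or over a set limit at 100 nM; inactive = the rest.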

target: Estrogen receptor beta (Homo sapiens) (UniProt Q92731); assay: ERbeta ligand binders by competition, primary screen, cell-based, Cos7 ERbeta-GFP, flow cytometry (AID 1210); conditions: fluorescent estrogen binding, at 10 µM, active compounds read high;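 also: 0% = DMSO vehicle wells and 100% = complete loss of labeled estradiol signal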
Sequence (Q92731 whole entry, looked up): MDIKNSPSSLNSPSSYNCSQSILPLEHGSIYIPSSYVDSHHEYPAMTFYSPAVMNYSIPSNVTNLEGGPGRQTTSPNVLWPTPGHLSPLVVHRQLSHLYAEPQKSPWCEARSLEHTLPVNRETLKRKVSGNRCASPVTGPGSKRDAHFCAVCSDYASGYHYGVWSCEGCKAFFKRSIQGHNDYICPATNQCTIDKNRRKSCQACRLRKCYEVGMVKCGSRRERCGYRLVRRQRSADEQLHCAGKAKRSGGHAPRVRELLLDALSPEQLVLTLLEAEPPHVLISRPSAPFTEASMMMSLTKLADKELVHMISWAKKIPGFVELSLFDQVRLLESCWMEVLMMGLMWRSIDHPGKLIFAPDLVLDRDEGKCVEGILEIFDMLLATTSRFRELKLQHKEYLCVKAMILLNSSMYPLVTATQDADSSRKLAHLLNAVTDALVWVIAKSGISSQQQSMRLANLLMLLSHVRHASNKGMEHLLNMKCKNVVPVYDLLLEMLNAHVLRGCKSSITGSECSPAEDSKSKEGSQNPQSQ

| SMILES | inhibition |
| --- | --- |
| COc1ccc2[nH]c3c(c2c1)CCNC3C1CC=C(C)CC1 (stereo not drawn) | 22% (inactive) |
| CCCCc1cc(=O)oc2c(C)c(O)ccc12 | 7% (inactive) |
| COC(=O)c1ccc(-c2n[nH]c(=O)c3ccccc23)cc1 | 32% (inactive) |
| CCCSc1nc(C)c(-c2csc(C(C#N)=C3CCCC3)n2)cc1C#N | 37% (inactive) |
| Cc1c(Cc2ccccc2)c(=O)n2c([nH]c3ccccc32)c1C#N | 9% (inactive) |
| Cc1oc2ccc(OCC#N)cc2c1C(=O)OC(C)C | 14% (inactive) |
| CCc1cc2c3c(c(=O)oc2cc1OC)CCCC3 | 18% (inactive) |
| Nc1c(Cl)cc(Cl)cc1C(=O)OCC(=O)NC1CC1 | 42% (inactive) |
| COc1cccc([C@@H]2Oc3ccc(OC)cc3C(=O)[C@H]2O)c1 | 32% (inactive) |
| O=C(C1c2ccccc2C(=O)N2CCc3ccccc3C12)N1CCN(Cc2ccccc2)CC1 (stereo not drawn) | 29% (inactive) |
| CCCOc1cc(OCCC)c2c3c(c(=O)oc2c1)CCCC3 | 20% (inactive) |
| CCOc1ccc(N=C2NC(=O)S/C2=C\c2ccc(OC)cc2)cc1 | 47% (inactive) |
| COc1nnc(-c2ccc(C(=O)N3C[C@@H]4C[C@H](C3)c3cccc(=O)n3C4)cc2)c2ccccc12 | 34% (inactive) |
| COc1ccc(Cn2c(=O)[nH]c3cc(C(=O)NCc4ccc5c(c4)OCO5)ccc3c2=O)cc1 | 35% (inactive) |
| COc1ccc(C(N)CCc2ccc(C)o2)cc1 (stereo not drawn) | 38% (inactive) |
| CC(=O)Nc1ccc2[nH]c(C)cc(=O)c2c1 | 64% (inactive) |
| CC1(C)C=C(c2ccc(O)cc2)CC(C)(C)N1 | 43% (inactive) |
| Cc1sc2ncnc(NCc3ccco3)c2c1C | 39% (inactive) |
| O=C(O)c1ccc(Cl)c2c1C1C=CCC1C(c1ccccn1)N2 (stereo not drawn) | 28% (inactive) |

| SMILES | inhibition |
| --- | --- |
| Cc1cc(C(C)CO)cc(C(C)(C)C)c1O (stereo not drawn) | 19% (inactive) |
| O=C1CC(c2ccc3c(c2)OCO3)c2ccc3ccccc3c2N1 (stereo not drawn) | 19% (inactive) |
| O=C(NC1CC1)c1ccc2c(c1)C1C3CCC(C3)C1C(c1ccccc1)N2 (stereo not drawn) | 0% (inactive) |
| CCc1cc2c3c(c(=O)oc2cc1OCC(=O)O)CCCC3 | 20% (inactive) |
| COC(=O)c1ccc2c(c1)C1C=CCC1C(c1cccc([N+](=O)[O-])c1)N2 (stereo not drawn) | 18% (inactive) |
| Nc1ccc2nc(-c3ccc(N)c(Cl)c3)[nH]c2c1 | 64% (inactive) |
| CC(=O)c1ccc2c(c1)C1C=CCC1C(c1cccc([N+](=O)[O-])c1)N2 (stereo not drawn) | 0% (inactive) |
| COc1cc([N+](=O)[O-])cc2c1NC(c1ccc(Br)cc1)C1CC=CC21 (stereo not drawn) | 17% (inactive) |
| COc1ccc(-c2nc(C(N)=O)c3[nH]c(=O)n(-c4cccc(Cl)c4)c3n2)cc1OC | 13% (inactive) |
| Cc1ccc(-n2nnnc2SCC(=O)Nc2cccc(NC(=O)c3ccco3)c2)cc1C | 56% (inactive) |
| COc1ccc(C2Nc3ccccc3C(=O)N2c2ccc(C)cc2)cc1COc1ccccn1 (stereo not drawn) | 44% (inactive) |
| COc1ccc(NS(=O)(=O)c2ccc3c(c2)[C@H]2C=CC[C@H]2[C@@H](c2cccc(OC)c2OC)N3)cc1 | 1% (inactive) |
| COc1cc2c(cc1OC)CC(C)(C)N(Cc1ccco1)C2 | 15% (inactive) |
| Cc1ccc(-c2n[nH]c(=S)n2/N=C/C=C/c2ccccc2[N+](=O)[O-])cc1 | 53% (inactive) |
| CSC(=O)CNC1(Cc2ccc(O)cc2)CCCCC1 | 87% (active) |
| CCOC(=O)c1c(N)sc2c1CC(C)(C)NC2(C)C | 22% (inactive) |
| Cc1c(O)ccc2c3c(c(=O)oc12)CCCC3 | 28% (inactive) |
| O=C(N/N=C/c1cccc(Oc2ccc([N+](=O)[O-])cc2[N+](=O)[O-])c1)c1cncc(Br)c1 | 46% (inactive) |
| COc1cc([N+](=O)[O-])cc2c1NC(c1ccc(Cl)cc1)C1CC=CC21 (stereo not drawn) | 1% (inactive) |
